PubChem BioAssay AID1159580 (chemical genetic matrix, 2015)
Among all 5,500 compounds or so, about 2,000 (36%) were called active. Not shown: some 18% with an inconclusive outcome. Rule as the data show it: active = normalized growth mostly below about 0.91 (no sharp cut-off); inconclusive = no clear call, values can overlap the other calls; inactive = mostly above about 0.92. This is one part of the list. Where a SMILES comes first, the peptide text is derived from it.

Assay: chemical genetic growth profiling, strain panel (AID 1159580);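 also: tested at 20 µM; growth read once vehicle control cultures reached saturation at 30 °C; 1 = growth at the plate median or of vehicle wells; lower values mean less growth of the strain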
Conditions: S. cerevisiae deletion strains, growth OD
[1] = locus YHR030C, strain SLT2, stronger effect = lower value
[2] = locus YHR079C, strain IRE1, stronger effect = lower value
[3] = locus YJL095W, strain BCK1, stronger effect = lower value
[4] = locus YJR066W, strain TOR1, stronger effect = lower value
[5] = locus YLR113W, strain HOG1, stronger effect = lower value
[6] = locus YNL183C, strain NPR1, stronger effect = lower value
[7] = locus YOR231W, strain MKK1, stronger effect = lower value
[8] = locus YPL256C, strain CLN2, stronger effect = lower value

Measured: normalized growth

CC(C)C[C@H](N)C(=O)N[C@@H](C)C(=O)O (H-Leu-Ala-OH)
inactive: [1] 1.01 | [2] 1.01 | [3] 1.02 | [4] 0.975 | [5] 1.02 | [6] 0.954 | [7] 1.03 | [8] 1.02

COc1cc(C(O)C(=O)O)ccc1O (stereo not drawn)
inactive: locus YAL013W, strain DEP1, stronger effect = lower value 0.996 | locus YAL040C, strain CLN3, stronger effect = lower value 0.984 | locus YCL061C, strain MRC1 (second series), stronger effect = lower value 0.994 | locus YDR150W, strain NUM1, stronger effect = lower value 0.994 | locus YDR363W, strain ESC2, stronger effect = lower value 1.01 | locus YER002W, strain NOP16, stronger effect = lower value 1.03 | locus YGR078C, strain PAC10, stronger effect = lower value 1 | locus YJR075W, strain HOC1, stronger effect = lower value 0.991 | locus YMR307W, strain GAS1, stronger effect = lower value 0.989 | locus YNL128W, strain TEP1, stronger effect = lower value 0.986 | locus YNL153C, strain GIM3, stronger effect = lower value 1.01 | locus YNL175C, strain NOP13, stronger effect = lower value 0.992 | locus YNL197C, strain WHI3, stronger effect = lower value 1.01 | locus YNL224C, strain SQS1, stronger effect = lower value 1.02 | locus YNL322C, strain KRE1, stronger effect = lower value 0.998 | locus YOR083W, strain WHI5 (second series), stronger effect = lower value 1.01 | locus YPL055C, strain LGE1, stronger effect = lower value 1.01

COc1ccc(C(C)=O)c(OC)c1
inactive: [1] 0.954 | [2] 0.952 | [3] 0.965 | [4] 0.953 | [5] 0.948 | [6] 0.895 | [7] 0.934 | [8] 0.909
